Measurements reported in PubChem BioAssay (EPA / NIEHS).
Values joined by “and” are separate entries in the source; they are usually repeats but may differ in a detail not shown here. Equal entries are not always repeated. More than one record can exist for a structure, and the calls need not agree. Active and inactive are the calls of the source. Rule for the calls: active = hit-call score of the fitted dose curve at least 0.9, where 1 is the maximum; inactive = score below 0.9.

What was measured:
[1] = ATG_M_61_CIS: Attagene CIS-FACTORIAL HepG2 Assay for M61 Transcription Factor (Internal Marker) (AID 2282937); settings: HepG2 Attagene CIS-FACTORIAL M61 internal marker reporter; actives raise or lower the signal
How it was run: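 Background-control endpoint: HepG2 cells with cis-regulated reporter constructs, 24 h exposure, reporter mRNA detected via fluorescent primer extension and capillary electrophoresis; values from bidirectional fitting with DMSO baseline.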

[2] = ATG_EGR_CIS: Attagene CIS-FACTORIAL HepG2 Assay for human Early Growth Response 1 (EGR1) (AID 2282938); settings: HepG2 Attagene CIS-FACTORIAL EGR reporter mRNA; actives raise or lower the signal
How it was run: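 Endpoint derived by bidirectional fitting versus DMSO vehicle. Method: cis-promoter reporter units transfected into HepG2, 24 h dosing, RNA isolation, RT-PCR with 6-FAM primer extension and HpaI digestion, then capillary electrophoresis fluorescence detection.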

[3] = ATG_M_19_CIS: Attagene CIS-FACTORIAL HepG2 Assay for M19 Transcription Factor (Internal Marker) (AID 2282939); settings: HepG2 Attagene CIS-FACTORIAL M19 internal marker reporter; actives raise or lower the signal
How it was run: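 Internal marker readout, fitted in both directions against DMSO, from HepG2 cells carrying transfected cis-element reporter constructs; RT-PCR and capillary electrophoresis of reporter mRNA after 24 h exposure.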

[4] = ATG_ERE_CIS: Attagene CIS-FACTORIAL HepG2 Assay for Estrogen Response Element (ERE) (AID 2282940); settings: HepG2 ERE cis-reporter, Attagene RNA transcript; actives raise or lower the signal
How it was run: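 After 24 h compound treatment, RNA from transfected HepG2 cells was reverse-transcribed, reporter cDNA PCR-amplified, FAM-labelled, HpaI-cut and resolved by capillary electrophoresis. ERE-driven cis reporter transcripts reflect endogenous factors; gain or loss scored against DMSO.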

[5] = ATG_Ets_CIS: Attagene CIS-FACTORIAL HepG2 Assay for human Erythroblast Transformation Specific (ETS) (AID 2282941); settings: HepG2 ETS cis-reporter transcription; AC50: actives raise or lower the signal unless noted; outcome: actives raise or lower the signal unless noted
How it was run: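 Endogenous transcription factor activity read as reporter mRNA via RT-PCR and capillary electrophoresis, with gain or loss fitted bidirectionally against DMSO. Human HepG2 liver cells, transiently transfected CIS reporter constructs, 24 h exposure.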

[6] = target: Hepatocyte nuclear factor 3-beta (Homo sapiens) (UniProt Q9Y261); test: ATG_FoxA2_CIS: Attagene CIS-FACTORIAL HepG2 Assay for human Forkhead box A2 (FOXA2) (AID 2282942); settings: HepG2 cis-reporter transcription factor activity, 24 h; actives raise or lower the signal
Chain of Hepatocyte nuclear factor 3-beta (Homo sapiens) (Q9Y261 whole entry, looked up): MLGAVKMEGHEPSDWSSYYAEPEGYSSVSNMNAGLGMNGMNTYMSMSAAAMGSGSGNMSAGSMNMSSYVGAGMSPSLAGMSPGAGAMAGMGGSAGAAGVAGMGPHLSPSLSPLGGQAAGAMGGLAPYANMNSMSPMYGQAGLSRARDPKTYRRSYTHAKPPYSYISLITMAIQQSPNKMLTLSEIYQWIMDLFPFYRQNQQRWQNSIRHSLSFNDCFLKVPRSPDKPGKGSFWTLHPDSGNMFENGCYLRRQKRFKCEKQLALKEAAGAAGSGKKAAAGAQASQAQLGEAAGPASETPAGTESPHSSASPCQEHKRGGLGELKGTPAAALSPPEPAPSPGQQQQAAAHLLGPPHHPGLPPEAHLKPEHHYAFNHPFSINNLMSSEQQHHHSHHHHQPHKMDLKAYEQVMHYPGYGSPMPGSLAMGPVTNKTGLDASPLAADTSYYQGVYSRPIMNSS
How it was run: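 Measured: reporter mRNA induction or loss in HepG2 transiently carrying multiple cis-regulated reporter units, 24 h after dosing. Quantified by RT-PCR plus capillary electrophoresis, normalised to DMSO.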

[7] = ATG_FoxO_CIS: Attagene CIS-FACTORIAL HepG2 Assay for human Forkhead box O (FoxO) (AID 2282943); settings: HepG2 Attagene cis-reporter, FoxO element, mRNA; actives raise or lower the signal
How it was run: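 HepG2 cells transiently transfected with cis-promoter-driven multiple reporter transcription units; 24 h after chemical dosing, reporter mRNA quantified by RT-PCR, fluorescent primer extension, HpaI digestion and capillary electrophoresis. Bidirectional fitting versus DMSO baseline.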

[8] = ATG_GATA_CIS: Attagene CIS-FACTORIAL HepG2 Assay for human GATA Binding Protein (AID 2282944); settings: HepG2 GATA cis-element reporter, Attagene multiplex mRNA; actives raise or lower the signal
How it was run: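 Reporter transcripts from a GATA cis-regulated unit, among multiplexed reporters in transfected HepG2 cells, were measured by RT-PCR with capillary electrophoresis after 24 h dosing. Induction or loss scored relative to DMSO.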

[9] = ATG_GLI_CIS: Attagene CIS-FACTORIAL HepG2 Assay for human Zinc Finger Protein GLI1 (AID 2282945); settings: HepG2, Attagene cis-factorial reporter mRNA, GLI element; actives raise or lower the signal
How it was run: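 HepG2 cells transiently transfected with cis-promoter multiplexed reporter units report endogenous transcription factor activity. After 24 h chemical exposure, reporter mRNA was quantified by RT-PCR, 6-FAM labelling, HpaI digestion and capillary electrophoresis, with bidirectional fitting against DMSO.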

[10] = target: Bile acid receptor (Homo sapiens) (UniProt Q96RI1); test: ATG_IR1_CIS: Attagene CIS-FACTORIAL HepG2 Assay for human Nuclear Receptor Subfamily 1 Group H Member 4 (NR1H4), IR1 submotif (AID 2282946); settings: IR1 reporter transcription, actives raise or lower the signal
Chain of Bile acid receptor (Homo sapiens) (Q96RI1 whole entry, looked up): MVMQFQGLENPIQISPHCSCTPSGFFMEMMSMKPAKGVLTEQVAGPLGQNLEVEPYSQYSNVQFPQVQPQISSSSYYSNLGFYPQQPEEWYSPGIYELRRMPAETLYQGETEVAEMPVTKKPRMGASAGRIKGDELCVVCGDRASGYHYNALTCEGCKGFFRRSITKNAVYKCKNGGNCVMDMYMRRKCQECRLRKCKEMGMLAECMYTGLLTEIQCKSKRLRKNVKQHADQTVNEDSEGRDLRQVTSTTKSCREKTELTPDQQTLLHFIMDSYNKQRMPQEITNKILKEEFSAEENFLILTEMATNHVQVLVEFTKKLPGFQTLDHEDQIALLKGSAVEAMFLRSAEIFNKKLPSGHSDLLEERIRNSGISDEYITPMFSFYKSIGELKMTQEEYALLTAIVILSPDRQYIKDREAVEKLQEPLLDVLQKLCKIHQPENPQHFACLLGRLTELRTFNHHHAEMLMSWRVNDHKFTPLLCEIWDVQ
How it was run: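 Readout: reporter transcript levels by RT-PCR with fluorescent capillary electrophoresis, from HepG2 cells transiently transfected with multiplexed cis-regulated reporters and dosed 24 h. Gain- or loss-of-signal fitted versus DMSO negative control.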

Structure (SMILES)	outcome [1]	outcome [2]	outcome [3]	outcome [4]	outcome [5]	outcome [6]	outcome [7]	outcome [8]	outcome [9]	outcome [10]	AC50 [4]	AC50 [6]	AC50 [2]	AC50 [3]	AC50 [8]	AC50 [9]	AC50 [5]	AC50 [7]	AC50 [10]
FC(F)(F)C1(F)C(F)(F)C(F)(F)C(F)(F)C1(F)F	inactive	inactive	inactive	inactive	inactive	inactive	inactive	inactive	inactive	inactive									
FC(OC(F)(F)C(F)(F)C(F)(F)F)C(F)(F)F (stereo not given)	inactive	inactive	inactive	inactive	inactive	inactive	inactive	inactive	inactive										
FC(F)(F)C(F)(F)C(F)(F)Br	inactive	inactive	inactive	inactive	inactive	inactive	inactive	inactive	inactive										
NNC(=O)CCCCC(=O)NN	inactive	inactive	inactive	inactive	inactive	inactive	inactive	inactive	inactive	inactive									
c1cc2cccc3c4cccc5cccc(c(c1)c23)c54	inactive	inactive	inactive	inactive	inactive	inactive	inactive	inactive	inactive										
O=C(O)CCC(F)(F)C(F)(F)C(F)(F)C(F)(F)C(F)(F)F	inactive	inactive	inactive	inactive	inactive	inactive	inactive	inactive	inactive										
CN(CCO)S(=O)(=O)C(F)(F)C(F)(F)C(F)(F)C(F)(F)C(F)(F)C(F)(F)C(F)(F)C(F)(F)F	inactive	inactive	inactive	inactive	inactive	inactive	inactive	inactive	inactive	inactive									
CC1CCC(CO)CC1 (stereo not given)	inactive	inactive	inactive		inactive	inactive	inactive	inactive	inactive		20 µM (active) and 27.1 µM (active)								
CC1=NN(c2ccccc2)C(=O)C1	inactive	inactive	inactive	inactive	inactive	inactive	inactive	inactive	inactive										
C=CC(=O)OCCC(F)(F)C(F)(F)C(F)(F)C(F)(F)C(F)(F)C(F)(F)C(F)(F)C(F)(F)F	inactive	inactive	inactive		inactive	inactive	inactive	inactive	inactive		22.6 µM (active)								
Cc1ccccc1OCC(=O)O	inactive	inactive	inactive	inactive	inactive		inactive	inactive	inactive			26 µM (active)							
CN(C)CCOC(c1ccccc1)c1ccccc1	inactive	inactive	inactive	inactive	inactive	inactive	inactive	inactive	inactive										
c1ccc2c(c1)CCC2	inactive	inactive	inactive	inactive	inactive	inactive	inactive	inactive	inactive	inactive									
O=C(C=C(O)C(F)(F)F)C(F)(F)F	inactive	inactive	inactive	inactive	inactive	inactive	inactive	inactive	inactive										
N=C(N)c1ccc(OCCCCCOc2ccc(C(=N)N)cc2)cc1	inactive		inactive		inactive	inactive	inactive	inactive	inactive		23.2 µM (active)		87.5 µM (active)						
O=CC(F)(F)C(F)(F)C(F)(F)F	inactive	inactive	inactive	inactive	inactive	inactive	inactive	inactive	inactive	inactive									
C=C(c1ccc(C(=O)O)cc1)c1cc2c(cc1C)C(C)(C)CCC2(C)C	inactive	inactive	inactive	inactive	inactive	inactive	inactive	inactive	inactive		0.0545 µM (active)		11.1 µM (active)	34.1 µM (active)	35.6 µM (active)	28.6 µM (active)			
C=CC(=C)CC/C=C(\C)CCC=C(C)C	inactive	inactive	inactive	inactive	inactive	inactive	inactive	inactive	inactive										
NC(=NCCCCCCN=C(N)/N=C(\N)Nc1ccc(Cl)cc1)/N=C(\N)Nc1ccc(Cl)cc1	inactive	inactive	inactive	inactive	inactive	inactive	inactive	inactive	inactive		4.6 µM (active)		5.68 µM (active)	26.1 µM (active)			7.45 µM (active) and 6.93 µM (active)	22.9 µM (active)	
O=C1OC2(c3ccccc31)c1cc(I)c(O)c(I)c1Oc1c2cc(I)c(O)c1I	inactive	inactive	inactive		inactive	inactive	inactive	inactive	inactive			29.9 µM (active)	36.1 µM (active) and 29.8 µM (active)						
CCCCCC(C)OC(=O)COc1ccc(Cl)c2cccnc12 (stereo not given)	inactive	inactive	inactive	inactive	inactive	inactive	inactive	inactive	inactive										
CCOC(OCC)C(=O)c1ccccc1	inactive	inactive	inactive		inactive	inactive	inactive	inactive	inactive		77.6 µM (active)								
CC(C)(C)c1ccc(O)c(O)c1	inactive	inactive	inactive		inactive	inactive	inactive	inactive	inactive	inactive			48.7 µM (active) [middle of 4 runs]						45 µM (active) and 59 µM (active) and 37.3 µM (active)
O=S(=O)(O)C(F)(F)C(F)(F)C(F)(F)C(F)(F)C(F)(F)C(F)(F)C(F)(F)C(F)(F)C(F)(F)C(F)(F)F	inactive	inactive	inactive	inactive	inactive	inactive	inactive	inactive	inactive	inactive									
